# The supplement of paper PMC3334620
# Whole data set: some 33,000 sequences, median “E-score (-0.5 to 0.5)” near -0.012, cut for the highest 2% near 0.27. Many of the other results were omitted from the sample, so the highest values are more common in it than they were.
# Target: T1, Vhr1 (UniProt P40522)
# T1 sequence: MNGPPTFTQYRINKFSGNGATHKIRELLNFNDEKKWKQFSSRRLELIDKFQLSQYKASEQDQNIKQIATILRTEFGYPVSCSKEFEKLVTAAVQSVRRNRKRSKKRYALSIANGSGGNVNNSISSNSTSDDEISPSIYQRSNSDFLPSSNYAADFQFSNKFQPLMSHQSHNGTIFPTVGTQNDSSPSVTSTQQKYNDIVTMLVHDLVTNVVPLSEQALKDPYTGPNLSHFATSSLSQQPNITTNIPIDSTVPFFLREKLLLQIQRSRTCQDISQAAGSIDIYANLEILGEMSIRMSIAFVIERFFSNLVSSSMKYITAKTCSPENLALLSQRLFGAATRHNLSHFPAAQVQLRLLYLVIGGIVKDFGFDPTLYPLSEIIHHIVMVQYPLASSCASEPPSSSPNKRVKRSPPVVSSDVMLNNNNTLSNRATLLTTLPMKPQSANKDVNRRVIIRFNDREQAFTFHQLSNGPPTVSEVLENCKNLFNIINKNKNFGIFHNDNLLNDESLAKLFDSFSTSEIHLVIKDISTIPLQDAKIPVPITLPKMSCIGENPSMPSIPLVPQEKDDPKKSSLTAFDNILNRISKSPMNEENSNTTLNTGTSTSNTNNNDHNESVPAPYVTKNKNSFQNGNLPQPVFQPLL
# Assay: PBM E-score (8-mer binding enrichment) (E-score (-0.5 to 0.5)); higher = stronger / more preferred TF binding
# Conditions: protein concentration: 200 nM; construct: GST-full length
# Method: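 Universal 'all 10-mer' protein binding microarrays (Agilent AMADID 015681) probed with GST-tagged S. cerevisiae TFs (full-length or DBD) made by in vitro transcription/translation (PURExpress), about 100-200 nM. Bound TF was detected with fluorescent anti-GST. Each ungapped 8-mer (which stands for itself and its reverse complement) is scored by the PBM enrichment score (E-score), a modified Wilcoxon-Mann-Whitney statistic from -0.5 to +0.5, computed with the Universal PBM Analysis Suite. Scale: above 0.35 generally sequence-specific binding.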
row,Sequence,PBM E-score
1,AAGAATCA,0.222
2,TGATAGCA,0.194
3,ATGCTAAG,-0.0834
4,ATTAATCA,0.217
5,ATGCAGTA,0.0873
6,CGAGACTC,0.309
7,GCTGGGAA,0.0455
8,ATTACTCC,0.0722
9,ACCGCGCG,0.336
10,GTAGTCCA,-0.0646
11,CTTGCCCA,-0.177
12,AGGTCATG,0.136
13,ACACTATC,0.151
14,GTACTCAC,0.263
15,ACGATTAC,0.161
16,GGGAATGA,0.169
17,ATGATGAC,0.303
18,GGAATCCC,0.034
19,TCGTCACA,0.0377
20,ACACTCAC,0.281
21,CTTCATGA,0.145
22,ATGAGCCA,0.271

row,Sequence,PBM E-score
1,AACACAGG,0.0235
2,ATTCATCG,0.121
3,ACGATGCC,-0.257
4,TCCAGAAA,-0.0568
5,ACTATGTC,0.091
6,CTGGTAGA,0.0523
7,ATGGGCTC,0.272
8,AATGCTAC,0.072
9,AATTCACG,-0.0883
10,AGTGATAG,-0.0174
11,CAGACTGC,0.00779
12,GTTTATAA,-0.168
13,ACATATCA,0.281
14,ACAAGTCA,0.174
15,GCGACTTA,-0.104
16,AGAGCGCC,-0.134
17,CTGATTTC,-0.00794
18,ATTCATAG,0.0981
19,ACGAATCC,0.117
20,CCGCAGTC,0.274
21,CGTAATCC,-0.104
22,AGTCGCCC,0.346

row,Sequence,PBM E-score
1,AACCCTCC,-0.129
2,ACATAGTC,0.272
3,CCCAATCG,-0.00353
4,GGACTATA,0.0737
5,CAGTCATG,0.406
6,ACGGAGTA,0.0079
7,GCTCAGTA,-0.0102
8,CCGACTCA,0.417
9,ACTCAACG,0.171
10,ACTCATCG,0.304
11,ACACACGC,0.183
12,AATTGTGG,0.00128
13,AATCATCC,0.405
14,CGGGGTGA,0.275
15,GCTCTGCA,-0.201
16,ACTCAGGC,0.259
17,CTGCAGAA,0.0335
18,ACCAGTCT,0.0104
19,ATATTTAG,-0.00388
20,CATGTTGA,0.278
21,AGGCATCG,-0.22
22,CCATTCGA,-0.172

row,Sequence,PBM E-score
1,CTGATACA,0.0817
2,CTCTAGCC,-0.167
3,CCGCGCGA,0.22
4,AAACCCGC,0.0774
5,GTTGATAA,0.109
6,GCGCCAAC,-0.0311
7,ATTAACTG,0.224
8,CTCATGAG,0.0895
9,ACCCAGGT,0.0206
10,ATGATACC,0.124
11,CGACTCTC,0.278
12,CCTCATGC,0.0272
13,AGCGAGTG,0.192
14,CCACAGCA,0.088
15,AAAGATGC,-0.193
16,GCGCCCCA,-0.131
17,AGTGAGAC,0.0195
18,CCCATGAC,0.332
19,ACTATATC,0.198
20,CAATCAAA,-0.008
